About 83,000 compounds went through this panel and 20% of them were active in at least one assay; those are over-represented in the sample as a whole.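 Single-concentration screen, 48 h exposure, 96-well plates. Endpoint: percent growth. Below 10 = active.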 Activity calls are given as the source filed them.
What was measured:
Assay in all cases: NCI-60 one-dose screen, 48 h (100 = growth as untreated, 0 = no growth, -100 = all killed)
RPMI-8226 leukemia = details: 10 µM unless noted
OVCAR-8 ovarian = details: 10 µM unless noted
OVCAR-5 ovarian = details: 10 µM unless noted
OVCAR-4 ovarian = details: 10 µM unless noted
SK-OV-3 ovarian = details: 10 µM unless noted
IGROV1 ovarian = details: 10 µM unless noted
OVCAR-3 ovarian = details: 10 µM unless noted
HS 578T breast = details: 10 µM unless noted
NCI/ADR-RES ovarian = details: 10 µM unless noted
T-47D breast = details: 10 µM unless noted
BT-549 breast = details: 10 µM unless noted
MDA-MB-435 melanoma = details: 10 µM unless noted
SW-620 colon = details: 10 µM unless noted
MCF7 breast = details: 10 µM
HCT-116 colon = details: 10 µM unless noted
HCC-2998 colon = details: 10 µM unless noted
KM12 colon = details: 10 µM unless noted

Measured: growth

COc1ccc(-c2nsc3c2NC(=O)CC3c2ccsc2)cc1 (configuration not stated)
inactive: RPMI-8226 leukemia 21.5% | OVCAR-8 ovarian 30.7% | OVCAR-5 ovarian 33% | OVCAR-4 ovarian 31.1% | IGROV1 ovarian 15.7% | HS 578T breast 32.5% | NCI/ADR-RES ovarian 22.2% | T-47D breast 62.7% | BT-549 breast 12.1% | SW-620 colon 28.3% | MCF7 breast 16.7% | HCT-116 colon 10.8% | HCC-2998 colon 31.1%
active: SK-OV-3 ovarian -4.77% | OVCAR-3 ovarian -39.3% | MDA-MB-435 melanoma -44% | KM12 colon 8.01%

Cc1ccc2cc3c(N)c4c(C)ccc(C)c4nc3nc2c1
inactive: RPMI-8226 leukemia 34.3% | OVCAR-8 ovarian 34.2% | OVCAR-5 ovarian 89.5% | OVCAR-4 ovarian 72.9% | SK-OV-3 ovarian 93.3% | IGROV1 ovarian 75.8% | OVCAR-3 ovarian 81.3% | HS 578T breast 70% | NCI/ADR-RES ovarian 72.7% | BT-549 breast 53.9% | SW-620 colon 11.1% | MCF7 breast 37.9% | HCT-116 colon 24.5% | HCC-2998 colon 62% | KM12 colon 69.6%
active: T-47D breast 6.15% | MDA-MB-435 melanoma -70.3%

COc1ccc(C2=Nn3c(NN)nnc3SC2)cc1
inactive: RPMI-8226 leukemia 104% | OVCAR-8 ovarian 96.4% | OVCAR-5 ovarian 108% | OVCAR-4 ovarian 101% | SK-OV-3 ovarian 105% | IGROV1 ovarian 96% | OVCAR-3 ovarian 111% | HS 578T breast 96% | NCI/ADR-RES ovarian 102% | T-47D breast 96.1% | BT-549 breast 108% | MDA-MB-435 melanoma 103% | SW-620 colon 112% | MCF7 breast 91.4% | HCT-116 colon 112% | HCC-2998 colon 111% | KM12 colon 101%

COc1cc(/C=C/C(=O)N2c3ccccc3CC2C)c(OC)c2c1OCO2 (configuration not stated)
inactive: RPMI-8226 leukemia 88.6% | OVCAR-8 ovarian 96.9% | OVCAR-5 ovarian 87.1% | OVCAR-4 ovarian 96.6% | SK-OV-3 ovarian 122% | IGROV1 ovarian 105% | OVCAR-3 ovarian 103% | HS 578T breast 96.2% | NCI/ADR-RES ovarian 81.5% | T-47D breast 77.2% | BT-549 breast 97.7% | MDA-MB-435 melanoma 85.8% | SW-620 colon 93.8% | MCF7 breast 91.6% | HCT-116 colon 97.2% | HCC-2998 colon 100% | KM12 colon 93.8%

COc1ccc(/C=C2\N=C(c3ccccc3)N(c3ccc(-c4nc5ccc(C)cc5s4)cc3)C2=O)cc1
inactive: RPMI-8226 leukemia 69.3% | OVCAR-8 ovarian 92% | OVCAR-5 ovarian 84.7% | OVCAR-4 ovarian 64.6% | SK-OV-3 ovarian 94.2% | IGROV1 ovarian 58.6% | OVCAR-3 ovarian 72.2% | HS 578T breast 102% | NCI/ADR-RES ovarian 93.6% | T-47D breast 54.1% | BT-549 breast 92.8% | MDA-MB-435 melanoma 86.9% | SW-620 colon 101% | MCF7 breast 77.1% | HCT-116 colon 85.9% | HCC-2998 colon 96% | KM12 colon 72.1%

CCOc1ccc(Nc2ccnc3cc(Cl)ccc23)cc1
active: RPMI-8226 leukemia -14.1% | OVCAR-8 ovarian -1.07% | SK-OV-3 ovarian 2.15% | NCI/ADR-RES ovarian 3.34% | T-47D breast 1.44% | MDA-MB-435 melanoma -7.51% | MCF7 breast 4.41% | HCT-116 colon 9.4% | KM12 colon 6.96%
inactive: OVCAR-5 ovarian 36% | OVCAR-4 ovarian 16.5% | IGROV1 ovarian 14.9% | OVCAR-3 ovarian 11.7% | HS 578T breast 29.3% | BT-549 breast 14.4% | SW-620 colon 14.5% | HCC-2998 colon 12.2%

C#CCn1cc(C=C2C(=O)NC(=O)NC2=O)c2cc(Cl)ccc21
inactive: RPMI-8226 leukemia 70.3% | OVCAR-8 ovarian 87.5% | OVCAR-5 ovarian 74.3% | OVCAR-4 ovarian 75.9% | SK-OV-3 ovarian 112% | IGROV1 ovarian 82.8% | OVCAR-3 ovarian 88.5% | HS 578T breast 84% | NCI/ADR-RES ovarian 99.8% | T-47D breast 60.8% | BT-549 breast 64.6% | MDA-MB-435 melanoma 88.3% | SW-620 colon 97.7% | MCF7 breast 72.4% | HCT-116 colon 71.5% | HCC-2998 colon 95.6% | KM12 colon 85.6%

Cc1cccc(NC(=O)c2sc3nc4c(cc3c2N)CCCC4)c1C
inactive: OVCAR-8 ovarian 23% | OVCAR-5 ovarian 44.1% | OVCAR-4 ovarian 65.3% | SK-OV-3 ovarian 32.5% | IGROV1 ovarian 40.7% | HS 578T breast 25.1% | T-47D breast 36.3% | BT-549 breast 37.5% | SW-620 colon 23.7% | MCF7 breast 17.1% | HCT-116 colon 14.8% | HCC-2998 colon 22.8%
active: RPMI-8226 leukemia 7.76% | OVCAR-3 ovarian -10.1% | NCI/ADR-RES ovarian -15.8% | MDA-MB-435 melanoma -40.6% | KM12 colon 8.85%

CCOC(=O)C1(Cc2ccccc2)CCN(Cc2cccc(OC)c2O)CC1
active: RPMI-8226 leukemia 9.49% | OVCAR-8 ovarian 3.17% | IGROV1 ovarian -8.64% | NCI/ADR-RES ovarian 6.98%
inactive: OVCAR-5 ovarian 42.4% | OVCAR-4 ovarian 17.2% | SK-OV-3 ovarian 17.5% | OVCAR-3 ovarian 22.8% | HS 578T breast 28.6% | T-47D breast 17.2% | BT-549 breast 50.4% | MDA-MB-435 melanoma 20.1% | SW-620 colon 20.9% | MCF7 breast 13.9% | HCT-116 colon 21% | HCC-2998 colon 11.9% | KM12 colon 22.2%

O=C(Nc1ccc(C23CC4CC(CC(c5ccccc5)(C4)C2)C3)cc1)c1cccs1
inactive: RPMI-8226 leukemia 41.1% | OVCAR-8 ovarian 57.5% | OVCAR-5 ovarian 100% | OVCAR-4 ovarian 58% | SK-OV-3 ovarian 99.3% | IGROV1 ovarian 92.8% | OVCAR-3 ovarian 71.1% | HS 578T breast 92.7% | NCI/ADR-RES ovarian 58% | T-47D breast 49.2% | BT-549 breast 68.9% | MDA-MB-435 melanoma 44.9% | SW-620 colon 82% | MCF7 breast 67.3% | HCT-116 colon 60.4% | HCC-2998 colon 74.8% | KM12 colon 64.8%

O=C1NC(=O)C(=Cc2cn(Cc3cn(Cc4ccc(Cl)cc4Cl)nn3)c3ccccc23)C(=O)N1
inactive: RPMI-8226 leukemia 83% | OVCAR-8 ovarian 83% | OVCAR-5 ovarian 50.8% | OVCAR-4 ovarian 82.4% | SK-OV-3 ovarian 69% | IGROV1 ovarian 85.7% | OVCAR-3 ovarian 92.4% | HS 578T breast 87.5% | NCI/ADR-RES ovarian 96.9% | T-47D breast 64.7% | BT-549 breast 91.7% | MDA-MB-435 melanoma 94.9% | SW-620 colon 92.1% | MCF7 breast 80% | HCT-116 colon 91.3% | HCC-2998 colon 117% | KM12 colon 98.3%
